From PubChem
Efflux pump mplx: antifungal efflux pump inhibition, Nile Red retention | S. cerevisiae Candida pump triplex | inhibition, % at 10 µM | 0.44% of 330,000 active | AID 485275;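 active = plate passing quality check with inhibition over a set limit, or well fluorescence over plate mean plus 4 SD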;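 also: Nile Red retained in pooled yeast measured as flow cytometry median fluorescence; 0% = buffer negative control and 100% = Enniatin B positive control; higher means more Nile Red kept so more efflux inhibition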
UBC9 SUMO inh: blocks human SUMOylation mediated by UBC9; 0.36% of 290,000 active; inhibition, % at 35 µM; HTRF SUMOylation assay, SAE1/SAE2 + UBC9, in vitro; AID 2006; P63279; in the data active = inhibition above about 50%, passing the limit was not always enough
ALR H2O2 inh: human ALR oxidase inhibition via reduced H2O2; inhibition, % (test concentration not listed); P55789; purified ALR, DTT oxidation, H2O2 HRP-luminol luminescence; 3.8% of 290,000 active;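 active = mean replicate inhibition above about 79%, with every replicate also reaching it, limit read from the data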
PABP polyA inh: PABP-poly(A) binding inhibition | P11940 | PABP-poly(A) RNA binding, fluorescence polarization | inhibition, % at 35 µM | 1% of 290,000 active | AID 2014;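 also: calls also rest on retests at 20 µM and on dose response follow-up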
Target sequence (P11940 whole entry, looked up): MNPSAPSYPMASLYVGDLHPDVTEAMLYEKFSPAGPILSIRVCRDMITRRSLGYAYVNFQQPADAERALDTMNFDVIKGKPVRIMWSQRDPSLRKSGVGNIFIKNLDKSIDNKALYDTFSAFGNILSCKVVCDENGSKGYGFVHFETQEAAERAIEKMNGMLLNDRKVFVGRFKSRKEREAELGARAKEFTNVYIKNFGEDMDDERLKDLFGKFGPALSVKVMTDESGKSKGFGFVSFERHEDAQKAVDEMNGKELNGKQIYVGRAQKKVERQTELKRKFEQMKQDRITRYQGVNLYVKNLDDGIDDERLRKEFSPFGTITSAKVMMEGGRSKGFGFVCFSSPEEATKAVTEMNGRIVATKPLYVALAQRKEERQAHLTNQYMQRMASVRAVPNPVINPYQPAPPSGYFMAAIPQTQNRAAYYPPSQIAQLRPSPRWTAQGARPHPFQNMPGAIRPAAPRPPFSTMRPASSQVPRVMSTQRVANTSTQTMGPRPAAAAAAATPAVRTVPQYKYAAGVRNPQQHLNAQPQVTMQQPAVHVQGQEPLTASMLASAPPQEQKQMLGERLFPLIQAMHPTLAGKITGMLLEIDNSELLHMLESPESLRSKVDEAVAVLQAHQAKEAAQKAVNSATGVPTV
PABP1 MLLE inh: blocks PAM2 peptide binding to the PABP1 MLLE domain; P11940; AID 588489; 0.36% of 360,000 active; inhibition, % at 20 µM; GST-MLLE / FITC-PAM2 fluorescence polarization; in the data active = inhibition above about 35%, passing the limit was not always enough;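 also: plate controls were DMSO wells with GST-MLLE for no effect and wells lacking GST-MLLE protein for full effect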
eIF4H inh: inhibitors of RNA binding by human eIF4H | 0.94% of 290,000 active | Q15056 | AID 2012 | eIF4H fluorescence polarization binding assay | inhibition, % at 35 µM;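 also: calls also rest on retests at 20 µM and on dose response follow-up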
The depositor's hits bear a star; ? = inconclusive; . = no result shown; + = active, no number. Shown are actives, neighbours in structure and some others; about 4.7% of the full set was active somewhere. Unless noted, no rule for the calls is given here.

SMILES | Efflux pump mplx | UBC9 SUMO inh | ALR H2O2 inh | PABP polyA inh | PABP1 MLLE inh | eIF4H inh
CCN1C(=S)SC(=O)C1=C1C=C(C)N(CCO)C(C)=C1 | 0 | 9 | 99* | -5 | 18 | -7
COC(=O)c1ccc(NC(=O)c2cccc(Cl)c2)o1 | 0 | -2 | 93* | -7 | -1 | -3
O=[N+]([O-])c1ccc(-c2cnc(NO)nc2)cc1 | 0 | 2 | 99* | -11 | -14 | -8
O=[N+]([O-])c1ccccc1S(=O)(=O)N/C(=N/S(=O)(=O)c1ccccc1)c1ccccc1 | 0 | . | 1 | . | 12 | .
O=C(NNC(=O)c1ccc(-c2ccc([N+](=O)[O-])cc2)o1)c1ccncc1 | 0 | . | . | . | 5 | .
CCc1ccc(-c2nc(CN3CCCC(C(=O)NCCc4ccc(OC)c(OC)c4)C3)c(C)o2)cc1 (configuration not stated) | 0 | -26 | . | 0 | -7 | 0
COc1ccc(-c2ccc(CO)o2)cc1N | 0 | -8 | 99* | 0 | 4 | -2
COc1ccc(NC(=O)CCc2nnc3ccc(NCc4ccco4)nn23)cc1 | 0 | -5 | -1 | 0 | 2 | 2
C/C(=N/NC(=O)c1ccc(O)cc1)c1cccc([N+](=O)[O-])c1 | 0 | 10 | -2 | -3 | 0 | -13
Cc1ccc(C)c(S(=O)(=O)N2CCCOC2CNC(=O)C(=O)NCCC2=CCCCC2)c1 (configuration not stated) | 0 | -1 | -6 | 1 | 15 | 0
Nc1nnc(SCC(=O)OCC(=O)Nc2ccc(Br)cc2F)s1 | 0 | 3 | -5 | -2 | -4 | -5
CCc1nnc(NC(=O)CSc2nc(-c3ccccc3)cc(-c3ccc(F)cc3)c2C#N)s1 | 0 | 29 | 1 | -10 | -5 | 26
COc1ccc(/C=C/C(=O)NCCN=C2NS(=O)(=O)c3ccccc32)cc1 | 0 | 17 | -19 | -9 | -2 | 4
O=C(Nc1ccc(Cl)cc1)C1C2C=CC3(O2)C1C(=O)N(CCCN1CCCCC1)C3C(=O)NC1CCCCC1 (configuration not stated) | 0 | 1 | 0 | -1 | -11 | -2
CC(C)(C)NC(=O)NC(=O)CN1CCCc2ccccc21 | 0 | 12 | 96* | -8 | 31 | -2
Cc1ccc2nc(COc3ccc(Cl)cc3)cc(=O)n2c1 | 0 | 11 | 9 | -12 | -10 | 36
CCSc1nnc(NC(=O)CCCOc2ccc(C)cc2)s1 | 0 | -60 | 5 | -7 | 14 | 1
CC(C(=O)NC(=O)NC1CCCCC1)N1CCN(c2ccc(O)cc2)CC1 (configuration not stated) | 0 | . | 99* | . | 15 | .
CN(CC(=O)NCc1ccccc1Cl)S(=O)(=O)c1ccc2c(c1)n(C)c(=O)c(=O)n2C | 0 | 11 | -2 | 10 | 3 | -1
COc1ccc(N2CC(C(=O)Nc3ccccc3C(=O)NCc3ccco3)CC2=O)cc1 (configuration not stated) | 0 | 4 | . | 8 | 7 | -5
O=C(NCc1ccco1)c1cc(-c2ccccc2)c(N2CCOCC2)s1 | 0 | 8 | 87* | 6 | 5 | 1
COc1ccc(C(C#N)=Cc2cccc(OC)c2OC)cc1 | . | . | . | . | -17 | .
CC(=O)C(c1ccccc1)C(c1ccccc1)C(C)[N+](=O)[O-] (configuration not stated) | 0 | 4 | -7 | -3 | 6 | -6
CCc1nc2c(OCC(=O)C(C)(C)C)cccn2c1N(C)C(=O)CC(C)C | . | . | . | . | -1 | .
Cc1ccc(CN2CCN(/N=C/c3ccc(C)s3)CC2)c(C)c1 | 0 | -13 | -2 | -7 | -2 | -3
SMILES | Efflux pump mplx | UBC9 SUMO inh | ALR H2O2 inh | PABP polyA inh | PABP1 MLLE inh | eIF4H inh
COc1ccc(C2OCC(C)([N+](=O)[O-])CO2)cc1 (configuration not stated) | . | . | . | . | 9 | .
CCc1ccc2c(CN3CCc4ccccc43)cc(=O)oc2c1 | 0 | 11 | -2 | 17 | -1 | 11
CCCNC(=O)CNC(=O)c1ccc(C#N)cc1 | 0 | . | . | . | -7 | .
Cc1ccc(S(=O)(=O)NNc2ccccc2)c(C)c1 | 0 | 6 | 100* | -14 | 24 | -9
COc1ccc(CSCC(=O)Nc2ccccc2)cc1[N+](=O)[O-] | 0 | -7 | 99* | -2 | 3 | -4
CCOC(=O)c1c(NC(=O)COC(=O)CNC(=O)c2ccc(Cl)cc2Cl)sc(C(=O)N(C)C)c1C | 0 | . | 1 | . | -5 | .
Cc1ccc2c(c1)N(C(=O)c1ccco1)C(C)(C)c1ssc(=S)c1-2 | 0 | -2 | 1 | 75* | 13 | +
CCCn1c(C)cc(-c2csc(N)n2)c1C | 0 | 40 | -7 | 122 | 22 | 122*
COc1ccc(C(=O)N2CCCC(Nc3ccc(C)c(C)c3)C2)cc1F (configuration not stated) | -1 | 1 | 95* | 4 | 4 | -8
CCCCNC(=O)NNC(=O)COc1cccc(C)c1C | 0 | -4 | -3 | -2 | 5 | 8
CC(=O)Nc1cccc(/C(C)=N/NC(=O)c2ccc(O)cc2)c1 | 0 | 14 | -13 | 54 | 0 | +
O=C(O)c1ccccc1C(=O)N1N=C2/C(=C/c3cccc([N+](=O)[O-])c3)CCCC2C1c1cccc([N+](=O)[O-])c1 (configuration not stated) | 0 | 23 | 79* | -20 | 7 | 24
CCOC(=O)C1=C(C)N=c2s/c(=C\c3ccc(O)c([N+](=O)[O-])c3)c(=O)n2C1c1ccccc1OC (configuration not stated) | 1 | 8 | . | 19 | -147 | 1
COc1ccc(CNC(=O)C2CCCN2C(=O)Nc2cccc(Cl)c2)cc1 (configuration not stated) | . | . | . | . | -2 | .
O=C1CCCC2=C1Sc1ccccc1N2 | 0 | 26 | ? | 36 | 43* | 43
Cc1cccc(C(=O)Nc2ccc(O)cc2)c1 | 0 | . | 99* | . | 6 | .
CC1CCN(CCCn2c(=S)[nH]c3ccc(N4CCOCC4)cc3c2=O)CC1 | 0 | 56* | 85* | 10 | -45 | 3
C=CC[n+]1ccn(-c2nc3ccccc3nc2[N-]S(=O)(=O)c2cccs2)c1 | 0 | 13 | 95* | 18 | 16 | 8
CCN(CCCNC(=O)Cn1cc2c(n1)CCCC2)c1cccc(C)c1 | 0 | -16 | 99* | 2 | 10 | 1
COc1ccc(S(=O)(=O)N(C)C[C@H]2Oc3ccc(NC(=O)Cc4ccccc4)cc3C(=O)N([C@H](C)CO)C[C@@H]2C)cc1 | 0 | . | 3 | . | 6 | .
O=[N+]([O-])c1ccc(S(=O)(=O)Nc2ccc3c(c2)OCCO3)cc1 | 0 | -4 | . | -1 | 41* | -2
